Data reported in PubChem BioAssay (NCI).
This is part of a sample that, as a whole, favours compounds with a hit. Of some 83,000 tested, about 20% had one in any assay.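 Step 1: grow cells in 96-well plates. Step 2: add test compound at a single concentration. Step 3: incubate 48 h. Step 4: record percent growth.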 Unmarked numbers belong to inactive results. The source made the active and inactive calls. The calls were made as follows: active = growth percent below 10; inactive = the rest.

System: NCI/ADR-RES ovarian
Test: NCI-60 one-dose screen, 48 h (100 = growth as untreated, 0 = no growth, -100 = all killed)
Details: 10 µM

| Compound | growth |
| --- | --- |
| O=C(/C=C/c1ccc(Cl)cc1)c1nc2ccccc2n1Cc1ccc(F)cc1 | 7.75% (active) |
| CC1=C(CCC=O)C2=C(C)C3(CC3)[C@@](C)(O)C(=O)C2=C1 | -43.5% (active) |
| O=C(NC([Se])=NC1CCCCC1)c1ccc2c(c1)OCO2 | 34.4% |
| C[C@H]1[C@H](OC(=O)CCC(=O)N(CCCc2cn(-c3ccc(C#N)cc3)nn2)CCNc2ccnc3cc(Cl)ccc23)O[C@@H]2OC3(C)CC[C@H]4[C@H](C)CC[C@@H]1[C@@]24OO3 | 28.4% |
| C[C@H]1[C@@H](Oc2ccc(-c3cn(-c4ccnc5cc(Cl)ccc45)nn3)cc2)O[C@@H]2OC3(C)CC[C@H]4[C@H](C)CC[C@@H]1[C@@]24OO3 | 19.6% |
| COc1ccc(/C=C/C(=O)c2nc3ccccc3n2Cc2ccc(Br)cc2)cc1 | 61.5% |
| COC(=O)CCn1c(-c2ccc(-n3cc(-c4ccc(O[C@H]5O[C@@H]6OC7(C)CC[C@H]8[C@H](C)CC[C@@H]([C@H]5C)[C@@]68OO7)cc4)nn3)cc2)nc2ccccc21 | 16.2% |
| C[C@H]1[C@H](OC(=O)CCC(=O)N(CCCc2cn(-c3ccc([N+](=O)[O-])cc3)nn2)CCNc2ccnc3cc(Cl)ccc23)O[C@@H]2OC3(C)CC[C@H]4[C@H](C)CC[C@@H]1[C@@]24OO3 | 30.6% |

System: T-47D breast
Test: as above
Details: 10 µM

| Compound | growth |
| --- | --- |
| O=C(/C=C/c1ccco1)c1nc2ccccc2n1Cc1ccc(Br)cc1 | 4.25% (active) |
| O=C(/C=C/c1ccco1)c1nc2ccccc2n1Cc1ccc(F)cc1 | 18% |
| COc1cc2cc(C(=O)N3C[C@@H](CCl)c4c3cc(OC(=O)N3CCN(C)[C@@H]5CSSC[C@@H]53)c3ccccc43)[nH]c2c(OC)c1OC | -5.73% (active) |
| C#CC[Se]C(=O)c1ccc2n[se]nc2c1 | 62.9% |
| O=C(/C=C/c1ccc(Cl)cc1Cl)c1nc2ccccc2n1Cc1ccc(F)cc1 | 27.2% |
| O=C(/C=C/c1ccc(Cl)cc1)c1nc2ccccc2n1Cc1ccc(Br)cc1 | 28% |
| CCOP(=O)(OCC)C(NC(C)=O)C(=O)SCCN (configuration not stated) | 99.6% |
| COc1cc2cc(C(=O)N3C[C@@H](CCl)c4c3cc(OC(=O)N3CCN(C)[C@@H]5CSSC[C@H]53)c3ccccc43)[nH]c2c(OC)c1OC | -11.8% (active) |
| COc1ccc2cc([C@H](C)C(=O)[Se]CCC#N)ccc2c1 | 12% |
| CC12OOC(C)(OO1)C2CCC(=O)OCCNc1ccnc2cc(Cl)ccc12 (configuration not stated) | 16.5% |
| CC(C)N=C([Se])NC(=O)c1cccs1 | 79.4% |
| Cc1ccc2[nH]c(=S)n(-c3ccc(F)cc3)c(=O)c2c1 | 93.5% |
| CCOC(=O)C1=C(Nc2ccccc2)C(=O)OC12C(=O)Nc1ccccc12 (configuration not stated) | 110% |
| CC12CCC3(CCC(=O)NCCCNc4ccnc5cc(Cl)ccc45)[C@@](C)(OO[C@]3(C)O1)O2 | 36.9% |
| CC[C@]12C=CCN3CC[C@@]4(c5ccc(OC)cc5N(C)[C@H]4[C@@](O)(C(=O)OC)[C@@H]1OC(=O)CCCC[P+](C1CCCCC1)(C1CCCCC1)C1CCCCC1)[C@@H]32 | 3.83% (active) |
| CC(=O)Oc1ccccc1C(=O)[Se]C(=NC(C)C)NC(C)C | -45.6% (active) |
| COCCOCCOCCOc1ccc(-n2cc(CCCN(CCNc3ccnc4cc(Cl)ccc34)C(=O)CCC(=O)O[C@@H]3O[C@@H]4OC5(C)CC[C@H]6[C@H](C)CC[C@@H]([C@H]3C)[C@@]46OO5)nn2)cc1 | 20.6% |
| C[C@H]1[C@@H](CC(=O)N[C@@H](Cc2coc3ccccc23)B(O)O)O[C@@H]2OC3(C)CC[C@H]4[C@H](C)CC[C@@H]1[C@@]24OO3 | -27.7% (active) |
| COP(=O)(CC(F)(F)C(F)(F)F)OC | 13.2% |
| CC12OOC(C)(OO1)C2CCC(=O)NCCNc1ccnc2cc(Cl)ccc12 (configuration not stated) | 80.8% |

| Compound | growth |
| --- | --- |
| CC[C@]12C=CCN3CC[C@@]4(c5ccc(OC)cc5N(C)[C@H]4[C@@](O)(C(=O)OC)[C@@H]1OC(=O)CCC[P+](c1ccc(C)cc1)(c1ccc(C)cc1)c1ccc(C)cc1)[C@@H]32 | -78.4% (active) |
| CC(C)N=C([Se])NC(=O)c1ccccc1 | -34.6% (active) |
| CC[C@]12C=CCN3CC[C@@]4(c5ccc(OC)cc5N(C)[C@H]4[C@@](O)(C(=O)OC)[C@@H]1OC(=O)CCC[P+](C1CCCCC1)(C1CCCCC1)C1CCCCC1)[C@@H]32 | -1.81% (active) |
| CC1=C(COCCOC(=O)c2ccc(S(=O)(=O)F)cc2)C2=C(C)C3(CC3)[C@@](C)(O)C(=O)C2=C1 | -13.2% (active) |
| CC[C@]12C=CCN3CC[C@@]4(c5ccc(OC)cc5N(C)[C@H]4[C@@](O)(C(=O)OC)[C@@H]1OC(=O)CCCC[P+](c1ccc(OC)cc1)(c1ccc(OC)cc1)c1ccc(OC)cc1)[C@@H]32 | -46.6% (active) |
| CC1=C(CCC=NNC(N)=O)C2=C(C)C3(CC3)[C@@](C)(O)C(=O)C2=C1 | -38.1% (active) |
| CC[C@@]12CC(C(=O)OC)=C3Nc4cc5c(cc4[C@@]34CCN(C[C@H]3O[C@H]31)[C@@H]24)[C@@H]1[C@H](O5)[C@@H](O)[C@@]2(CC)CC(C(=O)OC)=C3Nc4cc(OC)ccc4[C@@]34CCN1[C@@H]24 | 25.7% |
| CCOP(=O)(CC(F)(F)C(F)(F)F)OCC | 17.3% |
| CC1=C2C(=C[C@@](C)(COP(=O)(Oc3ccccc3)Oc3ccccc3)[C@@H]2O)C(=O)[C@@](C)(O)C12CC2 | -47.8% (active) |
| CC(=O)Oc1ccccc1C(=O)NC([Se])=NC1CCCCC1 | -9.49% (active) |
| C[C@H]1[C@H](OC(=O)CCC(=O)N(CCCc2cn(-c3ccc(CN4CCOCC4)cc3)nn2)CCNc2ccnc3cc(Cl)ccc23)O[C@@H]2OC3(C)CC[C@H]4[C@H](C)CC[C@@H]1[C@@]24OO3 | 25.4% |
| O=C(/C=C/c1ccc(Cl)cc1)c1nc2ccccc2n1Cc1ccc(F)cc1 | 7.93% (active) |
| CC1=C(CCC=O)C2=C(C)C3(CC3)[C@@](C)(O)C(=O)C2=C1 | -41.3% (active) |
| O=C(NC([Se])=NC1CCCCC1)c1ccc2c(c1)OCO2 | -0.387% (active) |
| C[C@H]1[C@H](OC(=O)CCC(=O)N(CCCc2cn(-c3ccc(C#N)cc3)nn2)CCNc2ccnc3cc(Cl)ccc23)O[C@@H]2OC3(C)CC[C@H]4[C@H](C)CC[C@@H]1[C@@]24OO3 | 32.1% |
| C[C@H]1[C@@H](Oc2ccc(-c3cn(-c4ccnc5cc(Cl)ccc45)nn3)cc2)O[C@@H]2OC3(C)CC[C@H]4[C@H](C)CC[C@@H]1[C@@]24OO3 | 25.6% |
| COc1ccc(/C=C/C(=O)c2nc3ccccc3n2Cc2ccc(Br)cc2)cc1 | 31.1% |
| COC(=O)CCn1c(-c2ccc(-n3cc(-c4ccc(O[C@H]5O[C@@H]6OC7(C)CC[C@H]8[C@H](C)CC[C@@H]([C@H]5C)[C@@]68OO7)cc4)nn3)cc2)nc2ccccc21 | 14.9% |
| C[C@H]1[C@H](OC(=O)CCC(=O)N(CCCc2cn(-c3ccc([N+](=O)[O-])cc3)nn2)CCNc2ccnc3cc(Cl)ccc23)O[C@@H]2OC3(C)CC[C@H]4[C@H](C)CC[C@@H]1[C@@]24OO3 | 37.1% |
